Experimental data from PubChem BioAssay AID1662 (Broad Institute, 2009).
Out of some 300,000 compounds screened, about 4,000 (1.3%) were called active.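 Rule for the calls: active = mean replicate score, as percent of positive control median, at least 50; inconclusive = mean below 50 but one replicate at or above 50; inactive = mean and every replicate below 50.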 The sample as a whole holds a higher share of actives than the screen did.

Test: S. pyogenes SKKanGAS growth inhibitors in kanamycin, primary screen, streptokinase expression inhibitor project, SKKanGAS strain, BacTiter-Glo luminescence (AID 1662);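 note: strain carries kanamycin resistance gene driven by streptokinase promoter and grows in 40 µg/ml kanamycin; loss of luminescence reflects streptokinase promoter inhibition or plain growth inhibition; 0% = median of DMSO wells and 100% = positive control at its reference dose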
Conditions: 6 h, at 7.5 µM, stronger effect = higher value
With `CCOP(=S)(OCC)SCOC(=O)NCC(=O)OC` the inhibition was 3.28% (inactive). In the case of `CC1(C)C(c2ccccc2)=NC(c2cccnc2)=[N+]1[O-]`, the inhibition is reported as -22% (inactive). In the case of `CCCCCCCCCCCCn1ccc(=N)cc1`, the inhibition is reported as 93.3% (active). For `Cc1cccc(NC(=O)OC2CN3CCC2CC3)c1` (stereo not given), the inhibition was 0.418% (inactive). With `O=C(N/N=C/c1c(O)n(Cc2ccccc2)c(=O)[nH]c1=O)c1ccccc1` the inhibition was 56.7% (active). In the case of `COc1ccccc1OC(=O)c1ccc(C)c(S(=O)(=O)N2CCOCC2)c1`, the inhibition is reported as 3.63% (inactive). In the case of `O=C(N/N=C/c1c(O)n(C2CC2)c(=S)[nH]c1=O)c1ccccc1`, the inhibition is reported as -1.33% (inactive). In the case of `COC(=O)C1=C(c2cc3ccccc3o2)C[C@@H]2CC[C@H]1N2C(=O)NC1CCCCC1`, the inhibition is reported as 7.09% (inactive). In the case of `O=c1[nH]c(=O)n(Cc2ccccc2)c(O)c1/C=N/Nc1c(F)c(F)c(F)c(F)c1F`, the inhibition is reported as 6.55% (inactive). For `CCCCCn1c(=O)c(C(=O)NCc2ccccc2)c(O)c2ccccc21`, the inhibition was 86% (active). With `O=C(Cc1ccccc1)N1CCN(C2CCCCCC2)CC1` the inhibition was 4.36% (inactive). For `CCCCn1c(=O)c(C(=O)Nc2ccccc2Cl)c(O)c2ccccc21`, the inhibition was -1.86% (inactive). With `COC(=O)N(c1ccc(OC)cc1)P1(=S)OCCC(C)O1` (stereo not given) the inhibition was -2.38% (inactive). In the case of `O=[N+]([O-])c1ccc(C2C3C(c4ccccc4)=NC4(CCCCC4)N32)cc1` (stereo not given), the inhibition is reported as 4.96% (inactive). With `CCCCCn1c(=O)c(C(=O)NCc2ccccn2)c(O)c2ccccc21` the inhibition was 6.78% (inactive).
